# Tests used:
# Experiment in all cases: DAPPL (digital affinity profiling via proximity ligation, sequencing); 10 mM Tris-HCl pH 7.5, 50 mM NaCl, 1 mM DTT, 4% glycerol, room temperature, 30 min; GST-TFs on glutathione beads, 16-mer random dsDNA library, 0.1% formaldehyde crosslink after washing; high values mean tight binding
# Details in all cases: protein: recombinant; tags: N-terminal GST; dsDNA, one strand shown
# ERF = molecular target: T1, ERF (Homo sapiens, UniProt P50548 1-548)
# T1 sequence: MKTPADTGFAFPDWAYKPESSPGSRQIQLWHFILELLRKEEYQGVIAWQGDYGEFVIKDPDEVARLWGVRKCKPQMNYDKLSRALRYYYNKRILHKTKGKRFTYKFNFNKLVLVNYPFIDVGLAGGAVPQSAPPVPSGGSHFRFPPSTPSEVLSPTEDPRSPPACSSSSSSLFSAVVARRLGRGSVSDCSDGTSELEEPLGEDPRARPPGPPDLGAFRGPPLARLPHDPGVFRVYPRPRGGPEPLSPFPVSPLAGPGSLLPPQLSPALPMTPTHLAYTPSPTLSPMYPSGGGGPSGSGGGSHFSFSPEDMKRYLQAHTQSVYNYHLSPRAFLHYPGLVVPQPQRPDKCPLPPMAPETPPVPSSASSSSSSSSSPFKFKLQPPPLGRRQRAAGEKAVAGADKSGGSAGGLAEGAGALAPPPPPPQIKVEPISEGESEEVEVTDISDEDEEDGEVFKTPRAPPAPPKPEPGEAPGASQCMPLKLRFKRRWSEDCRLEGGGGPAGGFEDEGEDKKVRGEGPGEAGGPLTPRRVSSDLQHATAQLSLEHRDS
# Procedure, shortened: (§1)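 Yeast served to express human transcription factors as GST fusions, which were then captured on glutathione beads and labelled with DNA barcodes. Pooled with a tag-only sample, they were incubated with 200 nmole of a 16-mer random double-stranded DNA library for 30 min at room temperature in Tris/NaCl/DTT/glycerol buffer, washed, crosslinked with 0.1% formaldehyde, ligated by proximity, amplified by PCR and sequenced. Dividing each hexamer's read frequency for a factor by its frequency for the tag-only sample gives the binding signal.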
# ETV3L = molecular target: T2, ETV3L (Homo sapiens, UniProt Q6ZN32 1-361)
# T2 sequence: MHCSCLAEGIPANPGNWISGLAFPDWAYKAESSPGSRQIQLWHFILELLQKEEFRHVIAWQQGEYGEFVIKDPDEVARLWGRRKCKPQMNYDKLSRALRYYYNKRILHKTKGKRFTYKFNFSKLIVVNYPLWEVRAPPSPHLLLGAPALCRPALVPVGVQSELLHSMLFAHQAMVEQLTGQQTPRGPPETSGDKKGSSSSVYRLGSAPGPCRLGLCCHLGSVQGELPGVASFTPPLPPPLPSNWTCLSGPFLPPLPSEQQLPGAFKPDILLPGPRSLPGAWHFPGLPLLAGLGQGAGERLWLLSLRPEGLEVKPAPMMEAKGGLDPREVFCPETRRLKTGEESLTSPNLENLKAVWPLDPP
# Procedure, shortened: as §1
# ETS2 = molecular target: T3, ETS2 (Homo sapiens, UniProt P15036 1-469)
# T3 sequence: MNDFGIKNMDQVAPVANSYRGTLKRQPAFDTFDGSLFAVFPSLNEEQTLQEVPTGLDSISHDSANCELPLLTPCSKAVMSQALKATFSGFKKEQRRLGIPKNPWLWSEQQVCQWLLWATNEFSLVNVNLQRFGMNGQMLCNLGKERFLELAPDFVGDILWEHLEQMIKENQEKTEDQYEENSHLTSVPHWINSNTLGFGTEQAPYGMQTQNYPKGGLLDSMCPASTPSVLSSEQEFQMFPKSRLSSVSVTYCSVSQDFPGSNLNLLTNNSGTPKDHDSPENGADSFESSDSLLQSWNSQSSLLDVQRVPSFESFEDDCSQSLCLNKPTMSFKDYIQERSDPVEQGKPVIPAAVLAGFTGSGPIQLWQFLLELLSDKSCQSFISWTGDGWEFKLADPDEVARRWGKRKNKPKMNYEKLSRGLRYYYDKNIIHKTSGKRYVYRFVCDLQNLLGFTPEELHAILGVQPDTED
# Procedure, shortened: as §1
# SPDEF = molecular target: T4, SPDEF (Homo sapiens, UniProt O95238 1-335)
# T4 sequence: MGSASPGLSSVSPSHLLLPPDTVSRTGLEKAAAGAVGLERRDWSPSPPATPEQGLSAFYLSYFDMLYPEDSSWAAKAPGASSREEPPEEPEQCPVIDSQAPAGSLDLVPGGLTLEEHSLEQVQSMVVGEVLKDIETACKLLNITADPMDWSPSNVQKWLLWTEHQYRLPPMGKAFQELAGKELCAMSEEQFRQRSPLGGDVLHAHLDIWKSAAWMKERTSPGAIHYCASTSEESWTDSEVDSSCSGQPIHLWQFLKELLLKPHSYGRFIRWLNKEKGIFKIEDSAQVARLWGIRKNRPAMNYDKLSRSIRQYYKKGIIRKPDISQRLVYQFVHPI
# Procedure, shortened: as §1
# ETV7 = molecular target: T5, ETV7 (Homo sapiens, UniProt Q9Y603 1-341)
# T5 sequence: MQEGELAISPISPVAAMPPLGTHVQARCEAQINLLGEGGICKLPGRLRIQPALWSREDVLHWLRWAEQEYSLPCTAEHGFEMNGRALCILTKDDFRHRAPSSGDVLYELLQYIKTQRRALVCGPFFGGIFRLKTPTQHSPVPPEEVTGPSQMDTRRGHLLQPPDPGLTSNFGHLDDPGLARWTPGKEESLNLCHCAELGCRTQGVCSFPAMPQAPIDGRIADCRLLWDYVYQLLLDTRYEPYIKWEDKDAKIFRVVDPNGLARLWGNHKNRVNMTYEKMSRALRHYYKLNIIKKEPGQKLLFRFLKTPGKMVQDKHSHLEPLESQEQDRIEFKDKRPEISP
# Procedure, shortened: as §1
# ELF5 = molecular target: T6, ELF5 (Homo sapiens, UniProt Q9UKW6-2 1-255)
# T6 sequence: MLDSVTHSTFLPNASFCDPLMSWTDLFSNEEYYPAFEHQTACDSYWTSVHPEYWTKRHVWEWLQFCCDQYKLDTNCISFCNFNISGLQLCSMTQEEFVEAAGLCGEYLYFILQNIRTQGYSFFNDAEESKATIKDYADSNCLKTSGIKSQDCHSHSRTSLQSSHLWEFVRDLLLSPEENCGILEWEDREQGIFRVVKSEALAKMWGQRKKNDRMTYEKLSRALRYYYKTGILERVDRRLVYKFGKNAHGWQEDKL
# Procedure, shortened: as §1
# ETV3 = molecular target: T7, ETV3 (Homo sapiens, UniProt P41162-2 1-143)
# T7 sequence: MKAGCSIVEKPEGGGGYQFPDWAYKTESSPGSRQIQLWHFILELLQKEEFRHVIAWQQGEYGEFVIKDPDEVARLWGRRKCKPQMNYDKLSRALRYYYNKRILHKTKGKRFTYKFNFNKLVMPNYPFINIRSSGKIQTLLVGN
# Procedure, shortened: as §1
# ETV6 = ETV6 (Homo sapiens, UniProt P41212 1-452)
# Chain of ETV6 (P41212 whole entry): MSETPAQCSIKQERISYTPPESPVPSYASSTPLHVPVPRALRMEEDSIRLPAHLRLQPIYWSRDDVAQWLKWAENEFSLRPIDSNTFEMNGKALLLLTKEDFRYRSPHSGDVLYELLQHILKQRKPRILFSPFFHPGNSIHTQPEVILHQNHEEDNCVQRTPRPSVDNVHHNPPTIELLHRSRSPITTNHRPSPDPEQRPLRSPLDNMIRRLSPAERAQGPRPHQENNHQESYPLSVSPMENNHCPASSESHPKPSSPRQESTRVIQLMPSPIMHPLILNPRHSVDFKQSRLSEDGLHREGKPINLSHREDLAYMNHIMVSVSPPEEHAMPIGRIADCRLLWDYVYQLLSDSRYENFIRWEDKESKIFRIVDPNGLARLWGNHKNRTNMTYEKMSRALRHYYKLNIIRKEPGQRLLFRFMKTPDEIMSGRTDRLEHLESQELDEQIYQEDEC
# Procedure, shortened: as §1
Sequence,binding signal (ERF),binding signal (ETV3L),binding signal (ETS2),binding signal (SPDEF),binding signal (ETV7),binding signal (ELF5),binding signal (ETV3),binding signal (ETV6)
ATGGCT,"1.27 fold enrichment (6-mer frequency, TF over GST control)","1.37 fold enrichment (6-mer frequency, TF over GST control)","1.32 fold enrichment (6-mer frequency, TF over GST control)","1.23 fold enrichment (6-mer frequency, TF over GST control)","1.34 fold enrichment (6-mer frequency, TF over GST control)","1.25 fold enrichment (6-mer frequency, TF over GST control)","1.33 fold enrichment (6-mer frequency, TF over GST control)","1.38 fold enrichment (6-mer frequency, TF over GST control)"
GCACAA,"1.16 fold enrichment (6-mer frequency, TF over GST control)","1.08 fold enrichment (6-mer frequency, TF over GST control)","1.12 fold enrichment (6-mer frequency, TF over GST control)","1.05 fold enrichment (6-mer frequency, TF over GST control)","1.09 fold enrichment (6-mer frequency, TF over GST control)","1.1 fold enrichment (6-mer frequency, TF over GST control)","1.14 fold enrichment (6-mer frequency, TF over GST control)","1.11 fold enrichment (6-mer frequency, TF over GST control)"
GCTACC,"1.31 fold enrichment (6-mer frequency, TF over GST control)","1.15 fold enrichment (6-mer frequency, TF over GST control)","1.22 fold enrichment (6-mer frequency, TF over GST control)","1.22 fold enrichment (6-mer frequency, TF over GST control)","1.27 fold enrichment (6-mer frequency, TF over GST control)","1.24 fold enrichment (6-mer frequency, TF over GST control)","1.24 fold enrichment (6-mer frequency, TF over GST control)","1.16 fold enrichment (6-mer frequency, TF over GST control)"
CGATAT,"1.1 fold enrichment (6-mer frequency, TF over GST control)","1.14 fold enrichment (6-mer frequency, TF over GST control)","1.12 fold enrichment (6-mer frequency, TF over GST control)","1.06 fold enrichment (6-mer frequency, TF over GST control)","1.11 fold enrichment (6-mer frequency, TF over GST control)","1.06 fold enrichment (6-mer frequency, TF over GST control)","1.03 fold enrichment (6-mer frequency, TF over GST control)","1.06 fold enrichment (6-mer frequency, TF over GST control)"
CTATAA,"1.29 fold enrichment (6-mer frequency, TF over GST control)","1.14 fold enrichment (6-mer frequency, TF over GST control)","1.28 fold enrichment (6-mer frequency, TF over GST control)","1.34 fold enrichment (6-mer frequency, TF over GST control)","1.22 fold enrichment (6-mer frequency, TF over GST control)","1.2 fold enrichment (6-mer frequency, TF over GST control)","1.14 fold enrichment (6-mer frequency, TF over GST control)","1.16 fold enrichment (6-mer frequency, TF over GST control)"
GCTACA,"1.2 fold enrichment (6-mer frequency, TF over GST control)","1.29 fold enrichment (6-mer frequency, TF over GST control)","1.17 fold enrichment (6-mer frequency, TF over GST control)","1.25 fold enrichment (6-mer frequency, TF over GST control)","1.18 fold enrichment (6-mer frequency, TF over GST control)","1.19 fold enrichment (6-mer frequency, TF over GST control)","1.17 fold enrichment (6-mer frequency, TF over GST control)","1.17 fold enrichment (6-mer frequency, TF over GST control)"
CACAAC,"1.36 fold enrichment (6-mer frequency, TF over GST control)","1.29 fold enrichment (6-mer frequency, TF over GST control)","1.25 fold enrichment (6-mer frequency, TF over GST control)","1.25 fold enrichment (6-mer frequency, TF over GST control)","1.13 fold enrichment (6-mer frequency, TF over GST control)","1.28 fold enrichment (6-mer frequency, TF over GST control)","1.22 fold enrichment (6-mer frequency, TF over GST control)","1.24 fold enrichment (6-mer frequency, TF over GST control)"
AAATTC,"1.29 fold enrichment (6-mer frequency, TF over GST control)","1.43 fold enrichment (6-mer frequency, TF over GST control)","1.33 fold enrichment (6-mer frequency, TF over GST control)","1.34 fold enrichment (6-mer frequency, TF over GST control)","1.28 fold enrichment (6-mer frequency, TF over GST control)","1.4 fold enrichment (6-mer frequency, TF over GST control)","1.3 fold enrichment (6-mer frequency, TF over GST control)","1.31 fold enrichment (6-mer frequency, TF over GST control)"
CCGGGT,"1.1 fold enrichment (6-mer frequency, TF over GST control)","1.04 fold enrichment (6-mer frequency, TF over GST control)","1.24 fold enrichment (6-mer frequency, TF over GST control)","1.79 fold enrichment (6-mer frequency, TF over GST control)","1.13 fold enrichment (6-mer frequency, TF over GST control)","1.55 fold enrichment (6-mer frequency, TF over GST control)","1.21 fold enrichment (6-mer frequency, TF over GST control)","1.21 fold enrichment (6-mer frequency, TF over GST control)"

# Reference: paper PMC7862700, “An all-to-all approach to the identification of sequence-specific readers for epigenetic DNA modifications on cytosine”
